Bst PK mod = modulators of Bacillus stearothermophilus pyruvate kinase; purified pyruvate kinase, luminescence ATP production; ribose 5-phosphate activator present at AC10; 51,000 compounds, 1.2% hits; Potency, µM; AID 361; in the data active = potency below about 11 µM; inconclusive = mostly about 12 µM to 25 µM;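 the screen sought inhibitors and activators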
ALOX15 inhib = inhibitors of human 15-lipoxygenase (ALOX15); purified 15hLO-1, xylenol orange hydroperoxide absorbance; Potency, µM (doses to about 57.1 µM), actives largely listed as inhibitors; 74,000 compounds, 1.4% hits; also: nearly all actives have a fitted effect of over 55% in size
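Purified human 15hLO-1 (40 nM) in 25 mM Hepes pH 7.5, 0.01% Triton X-100, preincubated 15 min RT with compound, then 50 uM arachidonic acid for 6 min. Hydroperoxide read by ferrous/xylenol orange, 30 min; 573/405 nm absorbance ratio gave progress.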
Luciferase inh = firefly luciferase inhibition. 72,000 compounds, 2.2% hits. purified firefly luciferase, luminescence, 8 min. Potency, µM (doses to about 57.1 µM), usual class: inhibitors; also: nearly all actives have a fitted effect of over 40% in size
Target sequence (P08659 whole entry, looked up): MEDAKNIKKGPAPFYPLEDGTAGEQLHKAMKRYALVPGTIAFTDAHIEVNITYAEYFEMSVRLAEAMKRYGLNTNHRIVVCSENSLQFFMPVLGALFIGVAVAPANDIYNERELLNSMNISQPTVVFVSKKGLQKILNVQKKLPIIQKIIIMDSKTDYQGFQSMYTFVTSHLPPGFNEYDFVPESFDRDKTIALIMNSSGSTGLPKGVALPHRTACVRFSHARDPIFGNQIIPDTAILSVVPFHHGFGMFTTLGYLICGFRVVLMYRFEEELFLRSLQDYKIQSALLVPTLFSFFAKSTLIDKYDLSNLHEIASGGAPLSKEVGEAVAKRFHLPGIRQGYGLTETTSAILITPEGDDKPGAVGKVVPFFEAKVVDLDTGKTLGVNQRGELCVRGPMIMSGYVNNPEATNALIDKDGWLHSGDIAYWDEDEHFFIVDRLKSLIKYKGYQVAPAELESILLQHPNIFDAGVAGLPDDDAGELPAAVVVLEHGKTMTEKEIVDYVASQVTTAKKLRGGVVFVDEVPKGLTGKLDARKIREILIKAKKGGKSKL
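Substrate buffer containing 10 uM ATP (pH 7.2 imidazole, Mg2+, KCl, detergent, BSA) is dispensed, compound pinned in, then luciferase/luciferin detector mix added. After 8 min at ambient temperature, light output is measured.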
HEK293 cAMP ctrl = counter-screen for TSHR agonists: cAMP increase in parental HEK293. parental HEK293 CNG cAMP sensor, membrane potential fluorescence. Potency, µM (series often up to 57.1 µM), usual class: activators. 73,000 compounds, 2.5% hits. AID 938; also: nearly all actives have a fitted effect of over 55% in size
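Parental HEK 293 cells stably expressing a modified CNG channel (no TSHR) report cAMP rise as membrane depolarization. Membrane potential dye with 100 uM RO 20-1724 was loaded for 60 min at room temperature, then compound added for 30 min; fluorescence read at 590 nm.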
TSHR agonist = TSH receptor (human) agonism | Potency, µM (doses to about 57.1 µM), most hits filed as activators | HEK293-CNG-TSHR cells (CNG channel as cAMP sensor), membrane potential dye, cAMP | P16473 | 73,000 compounds, 0.48% hits; active = well fitted activation curve with a large enough effect in the main read-out, with a control signal flat, not every such curve was filed as active; inconclusive = small, poorly fitted or top-dose-only effect, or a change in a side signal; inactive = no such curve, though single readings can be large or run the other way; reference of the percent scale not stated here;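 also: the control signal comes from parental cells without the receptor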
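HEK 293 cells stably expressing TSHR and a modified CNG channel, with CNG-only parental cells as counterscreen, were preloaded 60 min at room temperature with membrane potential dye containing 100 uM RO 20-1724. Compound exposure was 30 min, and depolarization was read as fluorescence at 590 nm.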
Tau filament bind = binders of human tau filaments. 71,000 compounds, 2% hits. recombinant tau filaments, thioflavin S fluorescence, 15 h; filaments grown with octadecylsulfate alongside compound. P10636. Potency, µM (top dose mostly 57.1 µM);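 also: actives lower thioflavin S fluorescence by blocking filaments or displacing dye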
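His-tagged recombinant human tau (exons 2, 3, 10; 1 uM final) fibrillized with 30 uM sodium octadecylsulfate, 15 h at 37 C, in pH 7.4 HEPES buffer with 10 uM thioflavine S and 5 mM DTT. Reduced ThS fluorescence (450/510 nm) marks activity.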
Hits are given with their value; [ ] = remark or other dose. The list is not random: actives were taken first. Their share in the collection is about 7.8%. Unless noted, calls follow the shape of the dose curve; as a rule, active = well fitted curve in the direction sought with a large enough effect; inconclusive = small, poorly fitted or top-dose-only effect, or another doubt; inactive = no such curve, though single readings can be large; an effect the other way counts as inactive or inconclusive.

CCOc1nc(C#N)nc(N2CCCCC2)n1 was read as Bst PK mod inactive, ALOX15 inhib inactive, Luciferase inh inactive, HEK293 cAMP ctrl inconclusive, TSHR agonist inconclusive and Tau filament bind 13µM.
CCN(Cc1ccccc1)C(c1ccncc1)c1nnnn1C(C)(C)C (stereo not drawn) was read as Bst PK mod inactive, ALOX15 inhib inactive, Luciferase inh inactive, HEK293 cAMP ctrl inconclusive, TSHR agonist inconclusive and Tau filament bind inactive.
For CCC(=O)Nc1cc(C)c(NC(=O)C23CC4CC(CC(C4)C2)C3)cn1 the results were Bst PK mod inactive, ALOX15 inhib inactive, Luciferase inh inactive, HEK293 cAMP ctrl inactive, TSHR agonist inactive and Tau filament bind inactive.
For CCOC(=O)c1cnc(SCC(=O)c2ccccc2)nc1N the results were ALOX15 inhib inactive, Luciferase inh 4µM, HEK293 cAMP ctrl inactive, TSHR agonist inactive and Tau filament bind inactive.
`CCOc1ccc(Br)cc1-c1noc(-c2cccs2)n1` gave Bst PK mod inactive, ALOX15 inhib inactive, Luciferase inh inactive, HEK293 cAMP ctrl inactive, TSHR agonist 25.1µM and Tau filament bind inactive.
For C=CCOCC/C=C1/c2ccccc2C(OC)C1C (stereo not drawn) the results were ALOX15 inhib inactive[11.4 µM], HEK293 cAMP ctrl inactive[11.4 µM] and TSHR agonist inactive[11.4 µM].
Cc1ccc(NC(=O)Nc2ccc(F)cc2)nc1 was read as Bst PK mod 4.7, ALOX15 inhib inactive, Luciferase inh inactive, HEK293 cAMP ctrl inactive, TSHR agonist inactive and Tau filament bind inactive.
For N#Cc1c2c(c(NCc3ccco3)n3c1nc1ccccc13)CCC2 the results were ALOX15 inhib 5µM, Luciferase inh inactive, HEK293 cAMP ctrl inactive, TSHR agonist inactive and Tau filament bind inactive.
Cc1ccc(OCC(O)Cn2c(=N)n(CCN3CCCCC3)c3ccccc32)cc1 (stereo not drawn) was read as Bst PK mod inactive, ALOX15 inhib inactive, Luciferase inh inactive, HEK293 cAMP ctrl inconclusive, TSHR agonist inconclusive and Tau filament bind inactive.
`COc1cccc(C(=O)NC2CC3CCCC(C2)N3CC(=O)Nc2ccc(N(C)C)cc2)c1` (stereo not drawn) gave Bst PK mod inactive, ALOX15 inhib inactive, Luciferase inh inactive, HEK293 cAMP ctrl inactive, TSHR agonist inactive and Tau filament bind 13µM.
`COCC(=O)N1CCC[C@@]2(CCN(C(=O)Nc3ccccc3)C2)C1` gave ALOX15 inhib inactive, Luciferase inh inactive[11.4 µM], HEK293 cAMP ctrl inactive, TSHR agonist inactive and Tau filament bind inactive.
Screening O=C(O)CSCCC(=O)Nc1ccc(F)cc1 returned Bst PK mod inactive, ALOX15 inhib inactive, Luciferase inh inactive, HEK293 cAMP ctrl inactive, TSHR agonist inactive and Tau filament bind inactive.
Screening CCN(CC)c1ccc(-c2nc3cnccc3n2C)cc1 returned Bst PK mod inactive, ALOX15 inhib inactive, Luciferase inh 10µM, HEK293 cAMP ctrl inactive, TSHR agonist inactive and Tau filament bind inactive.
COc1ccc(O)c(-c2cc(-c3cccs3)[nH]n2)c1 was read as Bst PK mod inconclusive, ALOX15 inhib 25.1µM, Luciferase inh 15.8µM, HEK293 cAMP ctrl inactive, TSHR agonist inactive and Tau filament bind inactive.
CCn1c(NCc2c[nH]c3ccccc23)nc2ccccc21 was read as Bst PK mod inactive, ALOX15 inhib inactive, Luciferase inh inactive, HEK293 cAMP ctrl inactive, TSHR agonist inactive and Tau filament bind inactive.
`Cc1ccc(NC(=O)COC(=O)c2ccc3c(c2)NC(=O)C2CCCN32)cc1` (stereo not drawn) gave Bst PK mod inactive, ALOX15 inhib inactive, Luciferase inh inactive, HEK293 cAMP ctrl inactive, TSHR agonist inactive[11.4 µM] and Tau filament bind inactive.
For C=CCn1c(SCC(=O)N2CCN(C(=O)c3ccco3)CC2)nc2sc(CC)cc2c1=O the results were Bst PK mod inactive, ALOX15 inhib inactive, Luciferase inh inactive, HEK293 cAMP ctrl inactive, TSHR agonist inactive and Tau filament bind inactive.
`COc1cccc(OC)c1OCCNC[C@@H]1COc2ccccc2O1` gave ALOX15 inhib inactive, Luciferase inh inactive, HEK293 cAMP ctrl 31.6µM, TSHR agonist inconclusive and Tau filament bind inconclusive.
For CC(C)c1ccc(/C(C(=O)O)=C(\O)C(=O)O)cc1 the results were ALOX15 inhib inactive[11.4 µM], Luciferase inh inactive[11.4 µM], HEK293 cAMP ctrl inactive[11.4 µM], TSHR agonist inactive[11.4 µM] and Tau filament bind inactive[11.4 µM].
For C=C1CC[C@@H]2O[C@]2(C)CC[C@@H]2[C@H]1CC2(C)C the results were Luciferase inh inactive[11.4 µM], HEK293 cAMP ctrl inactive, TSHR agonist inactive and Tau filament bind inactive.
Screening CCCc1cc(C(=O)Cc2ccc(C(=O)OCC)o2)c(O)cc1O returned Bst PK mod inactive, ALOX15 inhib inconclusive, Luciferase inh inactive, HEK293 cAMP ctrl 20µM, TSHR agonist inconclusive and Tau filament bind inactive.
`CC(C)(C)c1cc(-c2ccco2)c(C#N)c(SCC#N)n1` gave Bst PK mod inactive and Luciferase inh inactive.
Screening Cc1ccc2c(c1[N+](=O)[O-])C(=O)c1ccccc1C2=O returned ALOX15 inhib inactive, HEK293 cAMP ctrl inactive, TSHR agonist inconclusive and Tau filament bind inactive.
Screening O=C(O)C[C@H](Sc1ccccc1)c1ccccc1 returned ALOX15 inhib inactive[11.4 µM], Luciferase inh inactive[11.4 µM], HEK293 cAMP ctrl inconclusive, TSHR agonist inconclusive and Tau filament bind inactive[11.4 µM].
Screening CCOc1ccc(NC(=O)Nc2ccc3nccnc3c2)cc1 returned ALOX15 inhib inactive, Luciferase inh inactive, HEK293 cAMP ctrl inactive, TSHR agonist inactive and Tau filament bind 25.1µM.
Screening O=C(Nc1ccc2c(c1)oc1ccccc12)N1CCOCC1 returned Bst PK mod inconclusive, ALOX15 inhib inactive, Luciferase inh 20µM, HEK293 cAMP ctrl inactive, TSHR agonist inactive and Tau filament bind inactive.
`c1coc(C2Nc3ccccc3-c3nc4ccccc4n32)c1` (stereo not drawn) gave ALOX15 inhib inactive, Luciferase inh inconclusive, HEK293 cAMP ctrl inconclusive, TSHR agonist inconclusive and Tau filament bind inactive.
For COC(=O)CSc1ncc(C#N)c(N)n1 the results were Bst PK mod inactive, ALOX15 inhib inactive, Luciferase inh inactive, HEK293 cAMP ctrl inactive, TSHR agonist inactive and Tau filament bind inactive.
For C(=C\c1ccccc1)/CSc1nnc(-c2cnccn2)n1Cc1ccco1 the results were Bst PK mod inactive, ALOX15 inhib inconclusive, Luciferase inh inactive, HEK293 cAMP ctrl 13µM, TSHR agonist inconclusive and Tau filament bind inactive.
COc1cc(C2C(C#N)=C(N)Oc3cc(N(C)C)ccc32)cc2c1OCO2 (stereo not drawn) was read as Bst PK mod inactive, ALOX15 inhib 25µM, Luciferase inh inactive, HEK293 cAMP ctrl inactive, TSHR agonist inactive[11.4 µM] and Tau filament bind inactive.
O=C(OCC(=O)N1CCN(C(=O)c2ccco2)CC1)c1cc(-c2ccccc2)nc2ccccc12 was read as Bst PK mod inconclusive, ALOX15 inhib inactive, Luciferase inh inactive, HEK293 cAMP ctrl inactive, TSHR agonist inactive and Tau filament bind inactive.

Source: PubChem BioAssay (National Center for Advancing Translational Sciences (NCATS))
